Measurements reported in paper PMC11006913.
Residue numbers refer to the chain shown, from its start.

Legend:
Assay in all cases: PBM; 200 nM protein, PBS
Conditions in all cases: dsDNA, one strand shown
SHOX [1] = target: SHOX (Homo sapiens, UniProt O15266 103-189)
SHOX [2] = target: SHOX (Homo sapiens, UniProt O15266 103-189, R173C)
PROP1 [3] = target: PROP1 (Homo sapiens, UniProt O75360 56-141)
PROP1 [4] = target: PROP1 (Homo sapiens, UniProt O75360 56-141, R99H)
PROP1 [5] = target: PROP1 (Homo sapiens, UniProt O75360 56-141, F88S)
Sequence of PROP1 (Homo sapiens, UniProt O75360 56-141, F88S) (O75360 56-141 F88S): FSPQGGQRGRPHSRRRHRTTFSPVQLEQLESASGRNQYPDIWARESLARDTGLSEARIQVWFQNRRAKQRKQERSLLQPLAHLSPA

CRX [6] = target: CRX (Homo sapiens, UniProt O43186 26-111, R41L)
Sequence of CRX (Homo sapiens, UniProt O43186 26-111, R41L) (O43186 26-111 R41L): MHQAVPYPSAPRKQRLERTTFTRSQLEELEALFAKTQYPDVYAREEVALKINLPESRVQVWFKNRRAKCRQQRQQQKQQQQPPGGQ

VAX1 [7] = target: VAX1 (Homo sapiens, UniProt Q5SQQ9 86-172)
Sequence of VAX1 (Homo sapiens, UniProt Q5SQQ9 86-172) (Q5SQQ9 86-172): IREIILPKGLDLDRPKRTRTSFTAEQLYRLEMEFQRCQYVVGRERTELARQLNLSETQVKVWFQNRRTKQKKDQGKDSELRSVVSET

VAX1 [8] = target: VAX1 (Homo sapiens, UniProt Q5SQQ9 86-172, T142I)
Sequence of VAX1 (Homo sapiens, UniProt Q5SQQ9 86-172, T142I) (Q5SQQ9 86-172 T142I): as the sequence (Q5SQQ9 86-172) above, with T57I counted along it

VAX1 [9] = target: VAX1 (Homo sapiens, UniProt Q5SQQ9 86-172, K157R)
Sequence of VAX1 (Homo sapiens, UniProt Q5SQQ9 86-172, K157R) (Q5SQQ9 86-172 K157R): as the sequence (Q5SQQ9 86-172) above, with K72R counted along it

CRX [10] = target: CRX (Homo sapiens, UniProt O43186 26-111)
Sequence of CRX (Homo sapiens, UniProt O43186 26-111) (O43186 26-111): as the sequence (O43186 26-111 R41L) above, with L16R counted along it

VENTX [11] = target: T1, VENTX (Homo sapiens, UniProt O95231 78-163, R121Q)
T1 sequence: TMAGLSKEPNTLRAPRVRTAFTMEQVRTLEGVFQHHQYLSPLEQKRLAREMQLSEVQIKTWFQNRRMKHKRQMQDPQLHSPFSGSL

VENTX [12] = target: T2, VENTX (Homo sapiens, UniProt O95231 78-163, Y115F)
T2 sequence: T1 sequence with Y38F, Q44R

CRX [13] = target: CRX (Homo sapiens, UniProt O43186 26-111, E42D)
Sequence of CRX (Homo sapiens, UniProt O43186 26-111, E42D) (O43186 26-111 E42D): as the sequence (O43186 26-111 R41L) above, with L16R, E17D counted along it

PITX2 = PITX2 (Homo sapiens, UniProt Q99697 72-157)
VENTX [14] = target: T3, VENTX (Homo sapiens, UniProt O95231 78-163)
T3 sequence: T1 sequence with Q44R

HOXB9 [15] = target: HOXB9 (Homo sapiens, UniProt P17482 171-250)
Sequence of HOXB9 (Homo sapiens, UniProt P17482 171-250) (P17482 171-250): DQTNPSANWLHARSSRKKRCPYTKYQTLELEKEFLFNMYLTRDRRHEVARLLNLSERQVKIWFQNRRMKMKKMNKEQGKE

HOXB9 [16] = target: HOXB9 (Homo sapiens, UniProt P17482 171-250, R186Q)
Sequence of HOXB9 (Homo sapiens, UniProt P17482 171-250, R186Q) (P17482 171-250 R186Q): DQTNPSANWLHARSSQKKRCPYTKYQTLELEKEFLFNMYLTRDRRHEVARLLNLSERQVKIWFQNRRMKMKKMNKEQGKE

HOXC9 [17] = target: HOXC9 (Homo sapiens, UniProt P31274 178-260, K195R)
Sequence of HOXC9 (Homo sapiens, UniProt P31274 178-260, K195R) (P31274 178-260 K195R): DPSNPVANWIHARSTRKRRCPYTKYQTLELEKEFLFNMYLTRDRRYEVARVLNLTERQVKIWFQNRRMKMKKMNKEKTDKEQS

ALX4 [18] = target: ALX4 (Homo sapiens, UniProt Q9H161 200-286)
Sequence of ALX4 (Homo sapiens, UniProt Q9H161 200-286) (Q9H161 200-286): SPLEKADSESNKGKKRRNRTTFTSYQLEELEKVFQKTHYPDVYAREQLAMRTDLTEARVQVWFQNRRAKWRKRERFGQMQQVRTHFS

ALX4 [19] = target: ALX4 (Homo sapiens, UniProt Q9H161 200-286, Q225E)
Sequence of ALX4 (Homo sapiens, UniProt Q9H161 200-286, Q225E) (Q9H161 200-286 Q225E): as the sequence (Q9H161 200-286) above, with Q26E counted along it

HOXC9 [20] = target: HOXC9 (Homo sapiens, UniProt P31274 178-260)
Sequence of HOXC9 (Homo sapiens, UniProt P31274 178-260) (P31274 178-260): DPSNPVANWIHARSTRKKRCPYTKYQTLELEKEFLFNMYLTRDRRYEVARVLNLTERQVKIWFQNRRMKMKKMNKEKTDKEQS

HOXC9 [21] = target: HOXC9 (Homo sapiens, UniProt P31274 178-260, R193K)
Sequence of HOXC9 (Homo sapiens, UniProt P31274 178-260, R193K) (P31274 178-260 R193K): as the sequence (P31274 178-260) above, with R16K counted along it

HOXC9 [22] = target: HOXC9 (Homo sapiens, UniProt P31274 178-260, R222W)
Sequence of HOXC9 (Homo sapiens, UniProt P31274 178-260, R222W) (P31274 178-260 R222W): as the sequence (P31274 178-260) above, with R45W counted along it

HOXA4 = HOXA4 (Homo sapiens, UniProt Q00056 201-287, R217L)
Sequence of HOXA4 (Q00056 201-287 R217L): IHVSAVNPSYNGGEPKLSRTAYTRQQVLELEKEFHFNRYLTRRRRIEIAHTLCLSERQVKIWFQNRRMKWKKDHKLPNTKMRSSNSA

Sequence of SHOX (Homo sapiens, UniProt O15266 103-189, R173C) (O15266 103-189 R173C): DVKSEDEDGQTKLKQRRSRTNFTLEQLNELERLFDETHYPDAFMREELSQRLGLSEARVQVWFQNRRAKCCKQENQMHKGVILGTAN
Sequence of SHOX (Homo sapiens, UniProt O15266 103-189) (O15266 103-189): as the sequence (O15266 103-189 R173C) above, with C71R counted along it
Sequence of PROP1 (Homo sapiens, UniProt O75360 56-141, R99H) (O75360 56-141 R99H): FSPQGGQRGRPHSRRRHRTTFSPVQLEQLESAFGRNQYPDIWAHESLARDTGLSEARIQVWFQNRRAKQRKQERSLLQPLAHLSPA
Sequence of PROP1 (Homo sapiens, UniProt O75360 56-141) (O75360 56-141): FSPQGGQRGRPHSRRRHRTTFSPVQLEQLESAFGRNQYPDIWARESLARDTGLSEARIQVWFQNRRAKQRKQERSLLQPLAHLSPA

For CTCCGAAC, the binding signal (SHOX [1]) was 7.18 upbm affinity estimate (log intensity, higher = more binding, comparable within an allelic series) and the binding signal (SHOX [2]) was 7.23 upbm affinity estimate (log intensity, higher = more binding, comparable within an allelic series).
For CGCAGCCG, the binding signal (SHOX [1]) was 7.02 upbm affinity estimate (log intensity, higher = more binding, comparable within an allelic series) and the binding signal (SHOX [2]) was 7.12 upbm affinity estimate (log intensity, higher = more binding, comparable within an allelic series).
In the case of CCTTTCCC, the binding signal (SHOX [1]) is reported as 7.21 upbm affinity estimate (log intensity, higher = more binding, comparable within an allelic series), the binding signal (SHOX [2]) is reported as 7.11 upbm affinity estimate (log intensity, higher = more binding, comparable within an allelic series) and the binding signal (PROP1 [3]) is reported as 6.78 upbm affinity estimate (log intensity, higher = more binding, comparable within an allelic series). For the same sequence, the binding signal (PROP1 [4]) was 6.87 upbm affinity estimate (log intensity, higher = more binding, comparable within an allelic series) and the binding signal (PROP1 [5]) was 6.77 upbm affinity estimate (log intensity, higher = more binding, comparable within an allelic series).
With ACCTGAGG the binding signal (SHOX [1]) was 7.18 upbm affinity estimate (log intensity, higher = more binding, comparable within an allelic series) and the binding signal (SHOX [2]) was 7.27 upbm affinity estimate (log intensity, higher = more binding, comparable within an allelic series).
In the case of GCTAATAC, the binding signal (SHOX [1]) is reported as 9.1 upbm affinity estimate (log intensity, higher = more binding, comparable within an allelic series) and the binding signal (CRX [6]) is reported as 10.9 upbm affinity estimate (log intensity, higher = more binding, comparable within an allelic series).
In the case of CGGCCTCC, the binding signal (SHOX [1]) is reported as 6.98 upbm affinity estimate (log intensity, higher = more binding, comparable within an allelic series) and the binding signal (SHOX [2]) is reported as 7.08 upbm affinity estimate (log intensity, higher = more binding, comparable within an allelic series).
With GCCTGCCA the binding signal (SHOX [1]) was 7.25 upbm affinity estimate (log intensity, higher = more binding, comparable within an allelic series) and the binding signal (SHOX [2]) was 7.26 upbm affinity estimate (log intensity, higher = more binding, comparable within an allelic series).
With GCCAGGGA the binding signal (SHOX [1]) was 7.22 upbm affinity estimate (log intensity, higher = more binding, comparable within an allelic series) and the binding signal (SHOX [2]) was 7.13 upbm affinity estimate (log intensity, higher = more binding, comparable within an allelic series).
In the case of CTCTCCTC, the binding signal (SHOX [1]) is reported as 7.22 upbm affinity estimate (log intensity, higher = more binding, comparable within an allelic series) and the binding signal (SHOX [2]) is reported as 7.21 upbm affinity estimate (log intensity, higher = more binding, comparable within an allelic series).
CCCACTCG was tested, and the binding signal (SHOX [1]) was 7.04 upbm affinity estimate (log intensity, higher = more binding, comparable within an allelic series) and the binding signal (SHOX [2]) was 7.12 upbm affinity estimate (log intensity, higher = more binding, comparable within an allelic series).
In the case of CCGAGGGA, the binding signal (SHOX [1]) is reported as 7.05 upbm affinity estimate (log intensity, higher = more binding, comparable within an allelic series), the binding signal (SHOX [2]) is reported as 7.2 upbm affinity estimate (log intensity, higher = more binding, comparable within an allelic series) and the binding signal (VAX1 [7]) is reported as 7.35 upbm affinity estimate (log intensity, higher = more binding, comparable within an allelic series). The binding signal (VAX1 [8]) was 7.23 upbm affinity estimate (log intensity, higher = more binding, comparable within an allelic series) and the binding signal (VAX1 [9]) was 7.35 upbm affinity estimate (log intensity, higher = more binding, comparable within an allelic series).
With AATTCTGA the binding signal (CRX [10]) was 10 upbm affinity estimate (log intensity, higher = more binding, comparable within an allelic series).
In the case of CCAATCAC, the binding signal (SHOX [1]) is reported as 8.6 upbm affinity estimate (log intensity, higher = more binding, comparable within an allelic series), the binding signal (SHOX [2]) is reported as 7.61 upbm affinity estimate (log intensity, higher = more binding, comparable within an allelic series) and the binding signal (VAX1 [7]) is reported as 8.98 upbm affinity estimate (log intensity, higher = more binding, comparable within an allelic series). For the same sequence, the binding signal (VAX1 [9]) was 8.89 upbm affinity estimate (log intensity, higher = more binding, comparable within an allelic series).
For GCCCAAGC, the binding signal (SHOX [1]) was 7.26 upbm affinity estimate (log intensity, higher = more binding, comparable within an allelic series) and the binding signal (SHOX [2]) was 7.23 upbm affinity estimate (log intensity, higher = more binding, comparable within an allelic series).
ATAATCTG was tested, and the binding signal (CRX [10]) was 13 upbm affinity estimate (log intensity, higher = more binding, comparable within an allelic series), the binding signal (VENTX [11]) was 9.97 upbm affinity estimate (log intensity, higher = more binding, comparable within an allelic series) and the binding signal (VENTX [12]) was 10.1 upbm affinity estimate (log intensity, higher = more binding, comparable within an allelic series). For the same sequence, the binding signal (CRX [13]) was 13 upbm affinity estimate (log intensity, higher = more binding, comparable within an allelic series) and the binding signal (CRX [6]) was 13 upbm affinity estimate (log intensity, higher = more binding, comparable within an allelic series).
With CAGATTAA the binding signal (CRX [10]) was 13.1 upbm affinity estimate (log intensity, higher = more binding, comparable within an allelic series), the binding signal (VENTX [11]) was 10.7 upbm affinity estimate (log intensity, higher = more binding, comparable within an allelic series) and the binding signal (VENTX [12]) was 10.7 upbm affinity estimate (log intensity, higher = more binding, comparable within an allelic series). The binding signal (CRX [13]) was 13.1 upbm affinity estimate (log intensity, higher = more binding, comparable within an allelic series) and the binding signal (PITX2) was 12.5 upbm affinity estimate (log intensity, higher = more binding, comparable within an allelic series).
For GGATTACA, the binding signal (CRX [10]) was 13.1 upbm affinity estimate (log intensity, higher = more binding, comparable within an allelic series), the binding signal (VENTX [11]) was 9.08 upbm affinity estimate (log intensity, higher = more binding, comparable within an allelic series) and the binding signal (VENTX [14]) was 9.3 upbm affinity estimate (log intensity, higher = more binding, comparable within an allelic series). For the same sequence, the binding signal (VENTX [12]) was 9.18 upbm affinity estimate (log intensity, higher = more binding, comparable within an allelic series), the binding signal (HOXB9 [15]) was 9.44 upbm affinity estimate (log intensity, higher = more binding, comparable within an allelic series) and the binding signal (CRX [13]) was 13 upbm affinity estimate (log intensity, higher = more binding, comparable within an allelic series). The binding signal (PITX2) was 12.8 upbm affinity estimate (log intensity, higher = more binding, comparable within an allelic series), the binding signal (HOXB9 [16]) was 9.52 upbm affinity estimate (log intensity, higher = more binding, comparable within an allelic series) and the binding signal (CRX [6]) was 13 upbm affinity estimate (log intensity, higher = more binding, comparable within an allelic series).
With AGGGGACC the binding signal (CRX [10]) was 8.1 upbm affinity estimate (log intensity, higher = more binding, comparable within an allelic series), the binding signal (HOXC9 [17]) was 9.61 upbm affinity estimate (log intensity, higher = more binding, comparable within an allelic series) and the binding signal (ALX4 [18]) was 8.18 upbm affinity estimate (log intensity, higher = more binding, comparable within an allelic series). The binding signal (ALX4 [19]) was 8.19 upbm affinity estimate (log intensity, higher = more binding, comparable within an allelic series), the binding signal (CRX [13]) was 8.22 upbm affinity estimate (log intensity, higher = more binding, comparable within an allelic series) and the binding signal (HOXC9 [20]) was 9.69 upbm affinity estimate (log intensity, higher = more binding, comparable within an allelic series). The binding signal (HOXC9 [21]) was 9.54 upbm affinity estimate (log intensity, higher = more binding, comparable within an allelic series), the binding signal (HOXC9 [22]) was 9.53 upbm affinity estimate (log intensity, higher = more binding, comparable within an allelic series) and the binding signal (CRX [6]) was 8.23 upbm affinity estimate (log intensity, higher = more binding, comparable within an allelic series).
For CCCGACCC, the binding signal (CRX [10]) was 7.98 upbm affinity estimate (log intensity, higher = more binding, comparable within an allelic series), the binding signal (VENTX [11]) was 7.97 upbm affinity estimate (log intensity, higher = more binding, comparable within an allelic series) and the binding signal (VENTX [14]) was 8.07 upbm affinity estimate (log intensity, higher = more binding, comparable within an allelic series). For the same sequence, the binding signal (VENTX [12]) was 8.09 upbm affinity estimate (log intensity, higher = more binding, comparable within an allelic series), the binding signal (CRX [13]) was 8.12 upbm affinity estimate (log intensity, higher = more binding, comparable within an allelic series) and the binding signal (CRX [6]) was 8.25 upbm affinity estimate (log intensity, higher = more binding, comparable within an allelic series).
ACTAATCG was tested, and the binding signal (CRX [10]) was 12.1 upbm affinity estimate (log intensity, higher = more binding, comparable within an allelic series), the binding signal (VENTX [11]) was 11.6 upbm affinity estimate (log intensity, higher = more binding, comparable within an allelic series) and the binding signal (VENTX [14]) was 12.6 upbm affinity estimate (log intensity, higher = more binding, comparable within an allelic series). For the same sequence, the binding signal (VENTX [12]) was 11.5 upbm affinity estimate (log intensity, higher = more binding, comparable within an allelic series), the binding signal (HOXA4) was 11.2 upbm affinity estimate (log intensity, higher = more binding, comparable within an allelic series) and the binding signal (CRX [13]) was 11.9 upbm affinity estimate (log intensity, higher = more binding, comparable within an allelic series). The binding signal (CRX [6]) was 11.3 upbm affinity estimate (log intensity, higher = more binding, comparable within an allelic series).
ATTATCTC was tested, and the binding signal (CRX [10]) was 11.7 upbm affinity estimate (log intensity, higher = more binding, comparable within an allelic series), the binding signal (HOXC9 [17]) was 11.4 upbm affinity estimate (log intensity, higher = more binding, comparable within an allelic series) and the binding signal (CRX [13]) was 11.5 upbm affinity estimate (log intensity, higher = more binding, comparable within an allelic series). For the same sequence, the binding signal (HOXC9 [20]) was 11.4 upbm affinity estimate (log intensity, higher = more binding, comparable within an allelic series), the binding signal (HOXC9 [21]) was 11.4 upbm affinity estimate (log intensity, higher = more binding, comparable within an allelic series) and the binding signal (CRX [6]) was 11.5 upbm affinity estimate (log intensity, higher = more binding, comparable within an allelic series).
